The list is not random: actives were taken first. Their share in the collection is about 28%.
CYP2C19 inh = human CYP2C19 inhibition; CYP2C19 Supersomes, luciferin-H EGE luminescence, 30 min; P33261; AID 778; 21% of 96,000 active; inhibition, % at 5 µM;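 active = CYP2C19 inhibition above a set limit at 5 µM in the primary screen, cut at about 50% in these data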
CYP2C9 act = increases human cytochrome P450 2C9 activity | P11712 | recombinant CYP2C9, luciferin-H conversion, luminescence; stronger effect = higher value; factor 1 = untreated enzyme, 0 = blocked | activation factor at 5 µM | 1.4% of 96,000 active;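 active = activation factor of 2 or more for CYP2C9 at a 5 µM dose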
Target sequence (P11712 whole entry, looked up): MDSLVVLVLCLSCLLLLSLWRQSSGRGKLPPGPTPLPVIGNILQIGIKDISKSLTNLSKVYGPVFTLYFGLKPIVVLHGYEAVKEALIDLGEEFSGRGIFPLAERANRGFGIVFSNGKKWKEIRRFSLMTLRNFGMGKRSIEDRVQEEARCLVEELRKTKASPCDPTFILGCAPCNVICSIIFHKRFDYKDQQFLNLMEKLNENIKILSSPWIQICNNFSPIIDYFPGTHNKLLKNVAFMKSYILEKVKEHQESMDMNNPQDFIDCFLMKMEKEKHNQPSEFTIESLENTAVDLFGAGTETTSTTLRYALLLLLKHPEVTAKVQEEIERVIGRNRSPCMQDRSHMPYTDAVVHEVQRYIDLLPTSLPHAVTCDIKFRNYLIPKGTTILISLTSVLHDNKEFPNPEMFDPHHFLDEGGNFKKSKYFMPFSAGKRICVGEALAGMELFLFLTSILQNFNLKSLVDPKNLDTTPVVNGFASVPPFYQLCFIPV
CYP2C19 activ = increases human CYP2C19 enzyme activity. P33261. recombinant CYP2C19, luciferin-H EGE luminescence; stronger effect = higher value; 0 = fully inhibited enzyme, 1 = untreated enzyme. activation factor at 5 µM. 96,000 tested, under 10 active. AID 1025;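 active = activation factor of at least 2 at 5 µM in the primary screen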
Pyk2 oligo antag = antagonists of human Pyk2 oligomerization | 0.83% of 99,000 active | Q293 cells, Pyk2 FERM NanoBiT luminescence; stronger effect = lower value | AID 1347419 | z-score (the deposit names both 25 µM and 10 µM) | Q14289;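 active = Z-score of -3 or lower, scaled per plate to the spread of control and sample wells; inactive = z-score above -3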;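 note: negative z-score means lost luminescence so less FERM oligomerization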
CYP2C9 inhib = human CYP2C9 inhibition. 20% of 96,000 active. inhibition, % at 5 µM. CYP2C9 Supersomes, luciferin-H conversion, luminescence. AID 777. P11712;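 active = blocking of liver enzyme CYP2C9 beyond about 50% at 5 µM, limit read from the data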
Numbers stand for hits.

CCCCS(=O)(=O)/C=C\C1C2C=CC(C2)C1S(=O)(=O)CCCC (stereo not drawn) was read as CYP2C19 inh 76, CYP2C9 act inactive, CYP2C19 activ inactive, Pyk2 oligo antag inactive and CYP2C9 inhib 52.
`CN(C)c1ccnc(-n2cccc2/C=N/OCc2cccc(F)c2)c1C#N` gave CYP2C19 inh 97, CYP2C9 act inactive, CYP2C19 activ inactive, Pyk2 oligo antag inactive and CYP2C9 inhib inactive.
`C=CCn1cnc2c(NCc3ccccc3)ncnc21` gave CYP2C19 inh 70, CYP2C9 act inactive, CYP2C19 activ inactive, Pyk2 oligo antag inactive and CYP2C9 inhib inactive.
COc1cccc(C(=O)c2sc(NC(C)C)nc2N)c1 was read as Pyk2 oligo antag inactive.
For O=C(CCCCCn1c(SCc2ccncc2)nc2ccccc2c1=O)NCc1ccco1 the results were Pyk2 oligo antag inactive.
O=c1c2ccccc2sn1-c1ccccc1 was read as CYP2C19 inh inactive, CYP2C9 act inactive, CYP2C19 activ inactive, Pyk2 oligo antag inactive and CYP2C9 inhib 75.
Screening C=CCNC(=O)C(=O)NN=C1CCN(C)CC1 returned CYP2C19 inh inactive, CYP2C9 act inactive, CYP2C19 activ inactive, Pyk2 oligo antag inactive and CYP2C9 inhib inactive.
CCOc1ccc(-c2nc(C)c(C(C)=O)n2O)cc1 was read as CYP2C19 inh inactive, CYP2C9 act inactive, CYP2C19 activ inactive, Pyk2 oligo antag inactive and CYP2C9 inhib inactive.
For CC(C)(C)NS(=O)(=O)c1ccc(NC(=O)C(Sc2ccccc2)c2ccccc2)cc1 (stereo not drawn) the results were CYP2C19 inh inactive, CYP2C9 act inactive, CYP2C19 activ inactive, Pyk2 oligo antag inactive and CYP2C9 inhib 63.0.
Screening COC(=O)c1cc(=O)nc2sc3ccccc3n12 returned CYP2C19 inh inactive, CYP2C9 act inactive, CYP2C19 activ inactive, Pyk2 oligo antag inactive and CYP2C9 inhib 81.4.
CCC(C)C(=O)Nc1nc(C)c(-c2csc(Nc3cc(OC)ccc3OC)n2)s1 (stereo not drawn) was read as CYP2C19 inh inactive, CYP2C9 act inactive, CYP2C19 activ inactive and CYP2C9 inhib 75.
`CCOC(=O)c1ccc(Nc2nnc(C(C)(C)C)c(=O)[nH]2)cc1` gave CYP2C19 inh inactive, CYP2C9 act inactive, CYP2C19 activ inactive, Pyk2 oligo antag inactive and CYP2C9 inhib inactive.
Screening COC(=O)c1ccc(N(C(=O)CNC(=O)c2ccco2)C(C(=O)NC2CCCC2)c2ccco2)cc1 (stereo not drawn) returned Pyk2 oligo antag inactive.
COc1ccc(NC2=Nc3ccccc3CC2)cc1 was read as CYP2C19 inh inactive, CYP2C9 act inactive, CYP2C19 activ inactive, Pyk2 oligo antag inactive and CYP2C9 inhib inactive.
Screening O=C1CC(N2CCN(c3ccc(C(=O)c4ccc(F)cc4)cc3)CC2)C(=O)N1 (stereo not drawn) returned CYP2C19 inh inactive, CYP2C9 act inactive, CYP2C19 activ inactive, Pyk2 oligo antag inactive and CYP2C9 inhib inactive.
COc1ccccc1C/C(N)=N/OC(=O)c1cccc([N+](=O)[O-])c1 was read as CYP2C19 inh inactive, CYP2C9 act 2.4, CYP2C19 activ inactive, Pyk2 oligo antag inactive and CYP2C9 inhib inactive.
For CCc1nc(NCCN2CCOCC2)c2oc3ccccc3c2n1 the results were CYP2C19 inh 56.9, CYP2C9 act inactive, CYP2C19 activ inactive, Pyk2 oligo antag inactive and CYP2C9 inhib inactive.
Screening CCN(CC)S(=O)(=O)c1cccc(C(=O)OCC(=O)N2CC(=O)Nc3ccccc32)c1 returned CYP2C19 inh inactive, CYP2C9 act inactive, CYP2C19 activ inactive, Pyk2 oligo antag inactive and CYP2C9 inhib 65.5.
For O=C(CSc1nnc(COc2cccc3ccccc23)o1)N1c2ccccc2CCc2ccccc21 the results were CYP2C19 inh inactive, CYP2C9 act inactive, CYP2C19 activ inactive, Pyk2 oligo antag inactive and CYP2C9 inhib 54.2.
Screening COc1ccccc1-c1noc(CCC(=O)Nc2cccc(C)c2)n1 returned CYP2C19 inh 74.2, CYP2C9 act inactive, CYP2C19 activ inactive, Pyk2 oligo antag inactive and CYP2C9 inhib inactive.
Screening COC(=O)c1cccc(NC(=O)CN2CCN(c3ccc(OC)cc3)CC2)c1 returned CYP2C19 inh 64.6, CYP2C9 act inactive, CYP2C19 activ inactive, Pyk2 oligo antag inactive and CYP2C9 inhib 85.6.
`Cc1cccc(NC(=O)COc2ccccc2)c1` gave CYP2C19 inh 82.7, CYP2C9 act inactive, CYP2C19 activ inactive, Pyk2 oligo antag inactive and CYP2C9 inhib inactive.
For CSc1nccn1CC(=O)Nc1ccc(F)cc1 the results were CYP2C19 inh 63, CYP2C9 act inactive, CYP2C19 activ inactive, Pyk2 oligo antag inactive and CYP2C9 inhib inactive.
For Cc1cc(S(=O)(=O)NCCCN2CCOCC2)ccc1F the results were CYP2C19 inh inactive, CYP2C9 act inactive, CYP2C19 activ inactive, Pyk2 oligo antag inactive and CYP2C9 inhib inactive.
`CN(c1ccc(Cl)cc1)c1cc(=O)n(C)c2ccccc12` gave CYP2C19 inh 100.4, CYP2C9 act inactive, CYP2C19 activ inactive, Pyk2 oligo antag inactive and CYP2C9 inhib 96.6.
For CN1CCCC(OC(=O)CCCCC(=O)OC2CCCN(C)C2)C1 (stereo not drawn) the results were CYP2C19 inh inactive, CYP2C9 act inactive, CYP2C19 activ inactive, Pyk2 oligo antag inactive and CYP2C9 inhib inactive.
For Cn1c(NCc2ccccc2)nc2c1c(=O)n(Cc1ccccc1)c(=O)n2C the results were CYP2C19 inh inactive, CYP2C9 act inactive, CYP2C19 activ inactive, Pyk2 oligo antag inactive and CYP2C9 inhib inactive.
`CC(C)(Oc1ccc(Cl)cc1)C(=O)OCC(=O)N1CCCC1` gave CYP2C19 inh inactive, CYP2C9 act inactive, CYP2C19 activ inactive, Pyk2 oligo antag inactive and CYP2C9 inhib inactive.
Cc1ccc(/C=C(/C#N)c2nc(CCN3C(=O)c4ccccc4C3=O)cs2)cc1 was read as CYP2C19 inh 52.9, CYP2C9 act inactive, CYP2C19 activ inactive, Pyk2 oligo antag -3.16 and CYP2C9 inhib 51.4.
Cc1ccc(NC(=O)Cn2c(=O)oc3cc(S(=O)(=O)N4CCC(C)CC4)ccc32)cc1C was read as CYP2C19 inh inactive, CYP2C9 act inactive, CYP2C19 activ inactive and CYP2C9 inhib 67.3.
For Cc1ccc(S(=O)(=O)N2CCOCC2)cc1C(=O)NCCCn1ccnc1 the results were CYP2C19 inh 65.4, CYP2C9 act inactive, CYP2C19 activ inactive, Pyk2 oligo antag inactive and CYP2C9 inhib 75.5.
For COc1ccc(NC(=O)CSc2nnc(Cc3cccn3C)n2CCc2ccccc2)c(OC)c1 the results were CYP2C19 inh 75, CYP2C9 act inactive, CYP2C19 activ inactive, Pyk2 oligo antag inactive and CYP2C9 inhib inactive.
Screening CC(C)[C@H](N)c1nnc(SCc2ccc(Cl)cc2)o1 returned CYP2C19 inh 96.0, CYP2C9 act inactive, CYP2C19 activ inactive, Pyk2 oligo antag inactive and CYP2C9 inhib inactive.
Screening CN=c1scc(C)n1/N=C/c1ccc2c(c1)OCO2 returned CYP2C19 inh inactive, CYP2C9 act inactive, CYP2C19 activ inactive, Pyk2 oligo antag inactive and CYP2C9 inhib inactive.
N#CCCn1ncn(-c2ccccc2)c1=S was read as CYP2C19 inh inactive, CYP2C9 act inactive, CYP2C19 activ inactive, Pyk2 oligo antag inactive and CYP2C9 inhib inactive.
Screening COc1ccc(-n2c(=O)c3c4c(sc3n(CC(=O)NCc3ccco3)c2=O)CCC4)c(OC)c1 returned Pyk2 oligo antag inactive.
